Shown are actives, neighbours in structure and some others; about 2.7% of the full set was active somewhere.
KDM5B inh – blocks human KDM5B histone demethylase activity; Potency, µM (titrated, usually from 57.7 µM), actives largely listed as inhibitors; AID 1347165; KDM5B demethylase, FDH-coupled NADH fluorescence (FDH is formaldehyde dehydrogenase); Q9UGL1; actives 2.6% (n = 220,000); active = well fitted inhibition curve with a large enough effect; inconclusive = small, poorly fitted or top-dose-only effect; inactive = no such curve, though single readings can be large or run the other way; note: nearly all actives have a fitted effect of over 70% in size
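qHTS format, multiple compound concentrations. Buffer 50 mM HEPES pH 7.5/0.01% Tween-20; 200 nM KDM5BΔAP final; 10 min compound preincubation; substrate-mix levels 12.5 µM peptide, 25 µM α-KG, 0.25 mM NAD⁺; 30 min RT; ΔRFU.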
IP6K1 inh – inhibitors of human IP6K1; IP6K1 kinase, ADP-Glo luminescence, 2 h; hits give low values; activity change, % (series mostly up to about 58 µM); actives 0.81% (n = 140,000); AID 1645851; in the data active = activity change below about -25%
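ADP-Glo luminescence measures ADP made by human IP6K1 during a 2 h RT reaction with ATP/IP6 (mix at 1.3 mM/130 uM); top library doses 57.5 and 19.1 uM final.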
A number is an active result; 0 = inactive; ? = inconclusive; - = no result given.

SMILES	KDM5B inh	IP6K1 inh
COCc1ccccc1-c1nccc2c(=O)cc(-c3cnn(C)c3)oc12	35.5µM	0
O=C([C@@H]1C[C@H](Oc2ccccc2)CN1C(=O)c1cc2ccccc2[nH]1)N1CCOCC1	?	0
Cc1cc(C)c(CNC(=O)c2nc(-c3ccccc3C#N)cc3c2ccn3C(C)C)c(=O)[nH]1	0	0
C[C@@H]1CN(C(=O)c2ccc3c(c2)NC(C)(CCCCc2ccccc2)CO3)C[C@H](C)O1 (some centres not stated)	35µM	0
O=C([C@@H]1C[C@H](Oc2ccccc2)CN1C(=O)c1cc2ccccc2[nH]1)N1CCCC1	25µM	0
Cc1cc(C2=NNC(=NC3CCCCC3)SC2)c(C)n1C1CC1	0	-
O=C(N1CCC(Cc2noc(-c3ccc(F)cc3)n2)C1)C1(c2ccccc2)CC1 (configuration not stated)	-	0
CCCn1nc(C(=O)OCc2nc(-c3ccccc3)no2)c2ccccc2c1=O	0	-
CCCCNc1ncc(C(=O)O)c(C)n1	14.1µM	0
CCN(Cc1ccc(C)cc1)Cc1cc(=O)oc2ccc(OC)cc12	0	-
Cn1ccc(NC(=O)C2(C)CN(Cc3ccccc3)Cc3ccc(N4CCOCC4)nc32)n1 (configuration not stated)	11µM	0
O=C1c2cc(N3CCOCC3)nc(-c3ccc(F)cc3)c2CN1Cc1ccccc1	35.5µM	0
COc1ccc(-c2cc3c(=O)n(CCNC(=O)c4ccccn4)ccn3n2)cc1	?	0
CN(C)c1ccc(C(=O)N[C@H]2CO[C@H]3[C@@H]2OC[C@@H]3Nc2nccc(-c3cccs3)n2)cc1	?	0
CC(C)CNC(=O)c1cc(C2CC2)nc2c1c(C1CCNC1)nn2C (configuration not stated)	89.1µM	0
CCN(CC)S(=O)(=O)c1cc(C(=O)Nc2cc3c(cc2C#N)OCO3)ccc1OC	0	-
CCc1nc2c(c(-c3ccc(O)cc3)n1)CN(C(=O)C(C)(C)C)CC2	-	0
CC(=O)N1CCCC1c1nnc2n1CCNC2 (configuration not stated)	?	0
CCCNc1nc(Nc2ccc(C)cc2)c2cnn(C)c2n1	0	-
c1csc(CNCCC2CCCCC2)c1	0	-
CN1C(=O)COc2ccc(C(=O)N3CC(C)(C)[C@@](C)(O)C3)cc21	32µM	0
Cc1nn(CC(=O)NCCN2CCCCCC2)c(=O)c2nc(-c3ccccc3)sc12	20µM	0
C#CCN(C)C[C@@H]1C=C(C)[C@H](Cc2nnc(-c3ccccc3F)o2)C[C@H]1C(C)C	35µM	0
COc1ccc(OC2CCN(C3CCCC3)CC2)c(C(=O)NCCCN2CCCC2=O)c1	31.6µM	0
COC[C@@H]1CN(C(=O)c2occc2C)C[C@H]1c1ccccn1	0	0
SMILES	KDM5B inh	IP6K1 inh
CC(C)c1noc(-c2ccn3c(CNC(=O)Cc4ccccc4Cl)nnc3c2)n1	16µM	0
Cc1nc(CN2Cc3nc(-c4ccc5c(c4)OCO5)ccc3OCC2=O)cs1	?	0
COCCNc1ncc(-c2ccc(SC)cc2)c2c1OCC2	5µM	0
Cc1ccc(CN2CCC3(CC2)CC(C(=O)N2CCOCC2)N(C)C3)s1 (configuration not stated)	?	0
COCC(=O)NC[C@H]1CCN(Cc2ccc(C#N)cc2)C[C@H]1N(C)C	18µM	0
COc1ccc2c(c1)CCN=C2C[C@H]1CN(C(=O)c2cccnc2)CC[C@H]1CC(=O)O	31.6µM	0
CNC(=O)c1cc(C2CC2)nc2c1c(C1CCN(C(=O)c3ccc(F)cc3)CC1)nn2C	-	0
CC(=O)N1CCN(Cc2ccc(-c3cnc4c(OCc5ccccc5)nccn34)cc2)CC1	?	0
Cc1ccc(OCC(=O)N/N=C/c2cccc(O)c2)cc1	0	-
O=C(NCc1ccccc1)C(Sc1nc2ccccc2o1)c1ccccc1 (configuration not stated)	0	-
c1cnc2nc(C3CCNC3)[nH]c2c1 (configuration not stated)	?	0
Cc1oc(-c2cccs2)nc1CN1CCNC(=O)C1	0	-
COc1cc(CC(=O)NCc2cccc(C(F)(F)F)c2)cc(OC)c1OC	0	-
O=C(Oc1ccccc1)C1C2CCCC1C2c1ccccc1 (configuration not stated)	0	-
COc1cc(C(=O)Nc2cccc(-c3nncn3C)c2)cc(OC)c1C	0	-
CCc1ccc(C(=O)N2CCN(c3nc4ccccc4o3)CC2)cc1	0	-
COc1ccc(Nc2ccnc(N3CCCC(C(=O)N4CCC(Cc5ccccc5)CC4)C3)n2)cc1 (configuration not stated)	-	0
c1cc(-c2noc([C@@H]3CCCN3Cc3ncc[nH]3)n2)cc(N2CCOCC2)n1	31.6µM	0
CC(C)NC(=O)c1cc(-c2ccc(S(C)(=O)=O)cc2)c2cnn(C)c2n1	89µM	0
CC(C)NC(=O)N[C@H]1CCN2C(=O)c3cc(-c4ccc(Cl)cc4)ccc3NC(=O)[C@H]12	31.6µM	0
Cc1[nH]c(=O)c(C#N)cc1C(=O)N1CCC2(CC1)C(=O)Nc1ccccc12	22µM	0
CC1CCC(NC(=O)c2csc3c2CCC(C)C3)CC1 (configuration not stated)	0	-
COC(=O)CNC(=O)c1nc(-c2ccc([S+](C)(=O)[O-])cc2)c2cnccn12	25.1µM	0
CN(Cc1cccs1)C(=O)c1cccc(C#N)c1	0	-
Cc1nn(Cc2ccccc2)c(C)c1[C@@H]1C=C[C@@H](NS(=O)(=O)c2cccs2)C1	0	0
SMILES	KDM5B inh	IP6K1 inh
CN(C)C(=O)COC(=O)c1csc(NCc2ccccc2)n1	0	-
CCCCNC(=O)CCc1cc2cc(OC)ccc2[nH]c1=O	?	0
COc1ccc(-c2nc(C3CC(=O)N(c4ccc(OC)c(OC)c4)C3)no2)cc1OC (configuration not stated)	?	0
O=C1NCCCCCCN(Cc2cccc(F)c2)[C@H]2C[C@H](C(=O)N3CCc4ccccc4C3)C[C@@H]12	?	0
Cc1nn(-c2ccccc2)c2c1C(C(C)C)N(C1CN(C(=O)Cc3ccccc3)C1)C2=O (configuration not stated)	-	0
O=C(NCCC1=CCCCC1)c1noc(-c2ccc[nH]c2=O)n1	32µM	0
O=Cc1c[nH]c2cc(Br)ccc12	0	-
CCn1cc(S(=O)(=O)NCC2Cn3cccc3C(=O)N2CCOC)cn1 (configuration not stated)	0	0
c1ccc(-c2ccc(CNCCCn3ccnc3)cc2)cc1	0	-
O=C(Cc1ccc(Cl)cc1)NC1CCN(c2cc(-c3cccs3)[nH]n2)C1 (configuration not stated)	8.9µM	0
CCc1ccccc1NC(=O)C1c2ccccc2C(=O)N(CCOC)C12CCCC2 (configuration not stated)	0	0
N=C(N)C1CC1	0	-
CCOC(=O)c1cc2cc(Cl)ccc2[nH]1	0	-
O=C(NCc1cccc(F)c1)c1ccc(N2CC3CC(C2)[C@H]2CCCC(=O)N2C3)nc1 (some centres not stated)	0	0
Cn1c(Sc2ncnc3scc(-c4ccccc4)c23)nnc1-c1ccccc1F	0	-
Cc1nc2c(c(-c3ccc(O)cc3)n1)CN(Cc1ccc(C(F)(F)F)cc1)CCC2	0	0
CCCc1ccc(S(=O)(=O)N2CCc3nc4cc[nH]n4c(=O)c3C2)cc1	14µM	0
CC(Sc1nc2ccccc2o1)C(=O)Nc1ccc(Cl)cc1 (configuration not stated)	0	-
CCC(CC)NC(=O)C1(CCO)CCN(c2ncccn2)C1 (configuration not stated)	?	0
c1ccc(COc2ccccc2Cc2nc(-c3cccnn3)no2)cc1	0	0
O=C(NCc1ccccc1)C1CCN(C(=O)/C=C/c2cccc(C(F)(F)F)c2)CC1	0	-
Cc1cccc(C)c1-n1nnnc1C(C)(C)Nc1ccc2c(c1)OCCO2	0	-
